# Source: PubChem BioAssay (EPA / NIEHS)
# Inconclusive results are not listed. Activity calls are given as the source filed them. How the source made its calls, unless noted: active means hit-call score of the fitted dose curve at least 0.9, where 1 is the maximum; inconclusive means response in the unintended direction; inactive means score below 0.9.
# Tests used:
# [1] = test system: guinea pig Dopamine Transporter (DAT), gene 100714898; assay: NVS_TR_gDAT: NovaScreen (NVS) Transporter Assay for guinea pig Dopamine Transporter (DAT) (AID 2283369);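 further: active compounds lower bound radioligand signal relative to DMSO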
# Summary of the method: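 Guinea pig striatal membranes; radioligand displacement measured by filter-based scintillation counting 2 h after dosing. Initial duplicate screen at 25 uM, then concentration-response up to 50 uM for hits; loss of signal versus DMSO baseline.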
# [2] = target: Estrogen receptor (Homo sapiens) + Estrogen receptor beta (Homo sapiens) (UniProt P03372+Q92731); assay: OT_ER_ERaERb_0480: Odyssey Thera (OT) 8-hour HEK293T Protein-Complementation Assay for Estrogen Receptor-alpha/-beta Heterodimer (AID 2283352)
# Chain of Estrogen receptor (Homo sapiens) + Estrogen receptor beta (Homo sapiens) (P03372 whole entry, looked up, the tested form may be a part): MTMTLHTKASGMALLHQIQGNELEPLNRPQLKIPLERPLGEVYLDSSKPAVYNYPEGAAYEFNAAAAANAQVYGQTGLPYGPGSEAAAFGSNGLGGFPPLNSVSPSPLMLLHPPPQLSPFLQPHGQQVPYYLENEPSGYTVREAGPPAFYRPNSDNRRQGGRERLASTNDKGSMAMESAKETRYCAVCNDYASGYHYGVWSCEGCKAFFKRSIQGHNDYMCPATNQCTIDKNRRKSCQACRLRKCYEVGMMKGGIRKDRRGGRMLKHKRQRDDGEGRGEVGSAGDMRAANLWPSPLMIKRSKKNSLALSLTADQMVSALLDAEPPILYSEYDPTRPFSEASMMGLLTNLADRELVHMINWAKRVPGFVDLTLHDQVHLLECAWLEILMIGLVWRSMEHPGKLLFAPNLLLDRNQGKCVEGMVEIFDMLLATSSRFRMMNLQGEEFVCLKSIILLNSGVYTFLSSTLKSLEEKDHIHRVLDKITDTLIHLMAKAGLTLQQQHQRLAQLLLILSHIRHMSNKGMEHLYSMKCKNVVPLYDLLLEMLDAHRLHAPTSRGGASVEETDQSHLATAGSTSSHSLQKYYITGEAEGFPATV
# Chain of Estrogen receptor (Homo sapiens) + Estrogen receptor beta (Homo sapiens) (Q92731 whole entry, looked up, the tested form may be a part): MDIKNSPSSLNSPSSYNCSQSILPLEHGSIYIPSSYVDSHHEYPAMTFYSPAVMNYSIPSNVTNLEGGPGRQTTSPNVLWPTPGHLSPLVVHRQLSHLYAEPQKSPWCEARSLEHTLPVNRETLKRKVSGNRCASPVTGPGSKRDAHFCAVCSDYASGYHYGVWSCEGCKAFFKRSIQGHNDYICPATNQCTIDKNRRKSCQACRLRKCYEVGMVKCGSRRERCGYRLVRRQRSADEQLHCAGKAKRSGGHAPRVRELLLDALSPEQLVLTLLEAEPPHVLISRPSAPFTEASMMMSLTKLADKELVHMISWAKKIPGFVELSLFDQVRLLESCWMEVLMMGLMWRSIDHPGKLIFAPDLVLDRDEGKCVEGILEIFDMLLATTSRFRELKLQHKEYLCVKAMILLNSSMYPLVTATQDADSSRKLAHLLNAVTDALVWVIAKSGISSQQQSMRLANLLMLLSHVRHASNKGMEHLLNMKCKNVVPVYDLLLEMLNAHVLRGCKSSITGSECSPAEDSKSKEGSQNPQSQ
# Summary of the method: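 HEK293T cells expressing ER-alpha/ER-beta LBD fusions to complementary reporter fragments were dosed with compound for 8 hours. Heterodimer formation was read as increased nuclear (agonist) or nuclear plus cytoplasmic (antagonist) mean fluorescence intensity versus DMSO vehicle.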
# [3] = UKN2_HCS_IMR90_neural_migration: University of Konstanz (UKN) Leist Lab Neural Crest Cell Migration Assay in human induced IMR90 Pluripotent Stem Cells (UKN2) (AID 2284204; active means hit-call score of the fitted dose curve at least 0.9, where 1 is the maximum; inactive means score below 0.9); details: actives raise or lower the signal
# Summary of the method: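 Stopper-exclusion migration (cMINC), human iPSC-derived neural crest cells; N2-S + EGF/FGF; compound added 24 h post-stopper removal, 24 h exposure. Readout: calcein-AM/Hoechst 30 min, HCS fluorescence imaging; bidirectional fitting, DMSO baseline.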
# [4] = UKN4_HCS_LUHMES_neurite_outgrowth: University of Konstanz (UKN) Leist Lab Neurite Outgrowth Assay in human LUHMES cells (UKN4) (AID 2284206; active means hit-call score of the fitted dose curve at least 0.9, where 1 is the maximum; inactive means score below 0.9); details: actives raise or lower the signal
# Summary of the method: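 Human LUHMES cells were differentiated for two days, replated and treated with chemicals for 24 h. Neurite outgrowth was quantified as calcein-stained neurite area by HCS imaging, fitted bidirectionally relative to DMSO.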
# [5] = UKN4_HCS_LUHMES_cell_viability: Viability Assessment in the University of Konstanz (UKN) Leist Lab Neurite Outgrowth Assay in human LUHMES cells (UKN4) (AID 2284232; active means hit-call score of the fitted dose curve at least 0.9, where 1 is the maximum; inactive means score below 0.9)
# Summary of the method: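 Cells switched to differentiation medium at day 0, replated on day 2 in medium lacking cAMP and GDNF, and compound-treated once attached. Live staining began 23.5 h later, imaging followed at 24 h.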
# [6] = UKN2_HCS_IMR90_cell_viability: Viability Assessment in the University of Konstanz (UKN) Leist Lab Neural Crest Cell Migration Assay in human induced IMR90 Pluripotent Stem Cells (UKN2) (AID 2284233; active means hit-call score of the fitted dose curve at least 0.9, where 1 is the maximum; inactive means score below 0.9;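 further: cells exposed to compound for 24 h after a 24 h migration phase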)
# Summary of the method: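 Viability read as calcein-AM fluorescence by high-content imaging, Hoechst co-stain, 30 min. Human iPSC (IMR90) neural crest cells had migrated 24 h into stopper-defined gaps before 24 h chemical exposure. Fitted bidirectionally relative to DMSO.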
# [7] = TOX21_TR_RXR_BLA_Agonist_Followup_viability: Viability Assessment in the Tox21 Thyroid Hormone Receptor beta Retinoid X Receptor alpha (RXRa) Agonism Beta-lactamase (BLA) Follow-Up Assay (AID 2283970)
# Summary of the method: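 Viability counter-screen run alongside the RXRa bla follow-up: HEK293T reporter cells were treated for 16h at 37C in stripped-serum medium, then ATP was quantified by luciferase-coupled CellTiter-Glo. Decreased signal relative to DMSO marked cytotoxicity.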
# [8] = target: human Thromboxane A2 Receptor (TXA2), TBXA2R (gene 6915) (UniProt P21731); assay: NVS_GPCR_hTXA2: NovaScreen (NVS) G Protein-Coupled Receptor Assay for human Thromboxane A2 Receptor (TXA2) (AID 2283282);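 further: actives reduce bound radioligand signal relative to DMSO baseline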
# Chain of human Thromboxane A2 Receptor (TXA2), TBXA2R (gene 6915) (P21731 whole entry, looked up): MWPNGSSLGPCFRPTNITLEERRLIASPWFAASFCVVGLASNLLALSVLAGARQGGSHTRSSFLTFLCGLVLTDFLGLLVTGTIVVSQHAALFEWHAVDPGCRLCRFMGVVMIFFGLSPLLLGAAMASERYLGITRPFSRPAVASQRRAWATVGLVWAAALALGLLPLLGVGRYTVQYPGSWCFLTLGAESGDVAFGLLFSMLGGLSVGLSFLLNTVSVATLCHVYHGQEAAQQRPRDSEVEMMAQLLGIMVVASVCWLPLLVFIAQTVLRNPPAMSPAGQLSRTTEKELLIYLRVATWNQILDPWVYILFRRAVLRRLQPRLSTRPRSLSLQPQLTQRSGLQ
# Summary of the method: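 Cell-free radioligand binding on membrane protein from human platelets; radioligand displacement read by filter-based scintillation counting after 1 h. Primary screen in duplicate at 25 uM, actives then run in concentration series; loss of signal versus DMSO.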
# [9] = target: human Esterase Plasma (ES), BCHE (gene 590) (UniProt P06276); assay: NVS_ENZ_hES: NovaScreen (NVS) Enzymatic Assay for human Esterase Plasma (ES) (AID 2283157)
# Chain of human Esterase Plasma (ES), BCHE (gene 590) (P06276 whole entry, looked up): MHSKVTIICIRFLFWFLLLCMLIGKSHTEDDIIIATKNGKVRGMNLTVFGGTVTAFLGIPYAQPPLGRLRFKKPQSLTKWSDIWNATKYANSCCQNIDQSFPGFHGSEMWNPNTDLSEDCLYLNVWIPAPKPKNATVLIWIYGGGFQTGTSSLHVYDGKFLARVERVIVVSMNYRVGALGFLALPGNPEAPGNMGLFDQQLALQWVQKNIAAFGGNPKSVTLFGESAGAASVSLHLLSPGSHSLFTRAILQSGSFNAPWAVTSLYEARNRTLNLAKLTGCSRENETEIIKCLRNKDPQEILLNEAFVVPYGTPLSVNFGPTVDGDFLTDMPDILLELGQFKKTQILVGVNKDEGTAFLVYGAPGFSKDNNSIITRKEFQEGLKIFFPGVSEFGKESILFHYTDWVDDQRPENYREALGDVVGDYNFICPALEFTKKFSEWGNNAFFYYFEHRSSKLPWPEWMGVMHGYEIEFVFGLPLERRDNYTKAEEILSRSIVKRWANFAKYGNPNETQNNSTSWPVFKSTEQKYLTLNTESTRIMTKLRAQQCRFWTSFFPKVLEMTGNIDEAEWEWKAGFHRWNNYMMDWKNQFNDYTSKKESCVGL
# Summary of the method: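 Human plasma-derived enzyme, cell-free, colorimetric readout at 0.25 h. Primary screen 25 uM in duplicate; hits (e.g. ≥30% inhibition) rerun singleton up to 50 uM. DMSO = negative control/baseline.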
# [10] = target: rat Adrenergic Receptor, Alpha 2 (Adra2), Non-selective Binding, Adra2a (gene 25083) (UniProt P22909); assay: NVS_GPCR_rAdra2_NonSelective: NovaScreen (NVS) G Protein-Coupled Receptor Assay for rat Adrenergic Receptor, Alpha 2 (Adra2), Non-selective Binding (AID 2283299)
# Chain of rat Adrenergic Receptor, Alpha 2 (Adra2), Non-selective Binding, Adra2a (gene 25083) (P22909 whole entry, looked up): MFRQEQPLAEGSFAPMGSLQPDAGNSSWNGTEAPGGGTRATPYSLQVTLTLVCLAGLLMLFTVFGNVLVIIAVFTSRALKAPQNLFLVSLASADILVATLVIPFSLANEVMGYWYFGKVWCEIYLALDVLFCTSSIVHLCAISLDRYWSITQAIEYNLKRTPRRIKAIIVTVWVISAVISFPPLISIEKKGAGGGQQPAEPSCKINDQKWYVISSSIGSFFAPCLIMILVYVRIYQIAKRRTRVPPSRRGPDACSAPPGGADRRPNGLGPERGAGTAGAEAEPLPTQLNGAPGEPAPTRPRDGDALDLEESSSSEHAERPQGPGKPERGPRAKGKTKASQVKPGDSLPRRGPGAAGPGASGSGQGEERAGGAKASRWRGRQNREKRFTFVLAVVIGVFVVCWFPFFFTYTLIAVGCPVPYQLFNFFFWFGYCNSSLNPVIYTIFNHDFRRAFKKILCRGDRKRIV
# Summary of the method: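 Filter-based scintillation counting of radioligand binding to rat cortical membrane receptors, measured 1.25 hours post-dosing; loss of signal versus DMSO indicates displacement. Initial single-concentration duplicate at 25 uM, then concentration series.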
# [11] = target: rat Serotonin Transporter (SERT), Slc6a4 (gene 25553) (UniProt P31652); assay: NVS_TR_rSERT: NovaScreen (NVS) Transporter Assay for rat Serotonin Transporter (SERT) (AID 2283375)
# Summary of the method: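 Rat forebrain membranes were incubated with test chemical for 1 hour; radioligand binding to SERT was measured by filter-based scintillation counting. Primary screen ran in duplicate at 25 uM, with actives followed up in concentration series; DMSO served as negative control.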
# PGR (gene 5241) [12] = target: PGR (gene 5241) (UniProt P06401); assay: TOX21_PR_BLA_Followup_Antagonist_ratio: Tox21 HEK293 Progesterone Receptor (PR) Antagonism Beta-lactamase Follow-Up Assay, Ratio (AID 2283934);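 further: PR-UAS-bla HEK293T cells stimulated with 1 nM R5020 agonist for 16 hr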
# Chain of PGR (gene 5241) (P06401 whole entry, looked up): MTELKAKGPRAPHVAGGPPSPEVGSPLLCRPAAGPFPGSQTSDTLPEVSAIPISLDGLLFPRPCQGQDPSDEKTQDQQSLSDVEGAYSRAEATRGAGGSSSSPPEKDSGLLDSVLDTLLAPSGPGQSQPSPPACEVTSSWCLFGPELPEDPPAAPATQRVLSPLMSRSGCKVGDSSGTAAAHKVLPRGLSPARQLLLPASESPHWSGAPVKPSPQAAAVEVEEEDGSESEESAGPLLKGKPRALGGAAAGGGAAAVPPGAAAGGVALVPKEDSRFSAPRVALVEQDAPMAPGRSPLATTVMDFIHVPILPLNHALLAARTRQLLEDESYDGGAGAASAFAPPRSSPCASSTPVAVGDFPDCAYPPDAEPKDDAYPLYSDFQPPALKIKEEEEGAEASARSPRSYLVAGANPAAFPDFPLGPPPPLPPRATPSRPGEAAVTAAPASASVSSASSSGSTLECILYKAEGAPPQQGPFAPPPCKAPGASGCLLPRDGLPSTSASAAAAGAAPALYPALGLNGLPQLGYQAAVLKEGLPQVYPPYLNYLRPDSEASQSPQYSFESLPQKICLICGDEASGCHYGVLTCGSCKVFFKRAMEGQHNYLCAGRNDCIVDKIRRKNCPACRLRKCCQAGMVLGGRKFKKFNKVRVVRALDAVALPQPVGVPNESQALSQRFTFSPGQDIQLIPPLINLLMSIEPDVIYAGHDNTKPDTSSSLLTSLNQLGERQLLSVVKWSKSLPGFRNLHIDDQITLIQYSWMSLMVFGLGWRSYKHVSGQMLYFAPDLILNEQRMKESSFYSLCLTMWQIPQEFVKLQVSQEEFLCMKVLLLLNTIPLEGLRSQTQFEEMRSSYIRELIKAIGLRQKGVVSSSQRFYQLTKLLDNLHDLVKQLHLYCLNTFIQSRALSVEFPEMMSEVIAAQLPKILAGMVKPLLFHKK
# Summary of the method: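 Cells are plated, rested 6 hr, then dosed with test compound in DMSO and challenged with 1 nM promegestone. After 16 hr incubation, substrate loading for 2 h at room temperature precedes fluorescence reading; viability is measured in the same wells.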
# PGR (gene 5241) [13] = target: PGR (gene 5241) (UniProt P06401); assay: TOX21_PR_LUC_Followup_Antagonist: Tox21 HEK293 Progesterone Receptor (PR) Antagonism Luciferase Follow-Up Assay (AID 2283938);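 further: curve fitted upward as signal gain over DMSO baseline despite antagonist label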
# Summary of the method: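 HEK293-PR-A-luc cells were precultured 5 days in medium with 10% charcoal-stripped FBS, seeded 3,000/well, then exposed to compounds in DMSO for 16 h at 37C. Luciferase was read by ONE-Glo luminescence after 30 min at room temperature.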
# [14] = target: human Caspase 5 (CASP5), CASP5 (gene 838) (UniProt P51878); assay: NVS_ENZ_hCASP5: NovaScreen (NVS) Enzymatic Assay for human Caspase 5 (CASP5) (AID 2283137)
# Chain of human Caspase 5 (CASP5), CASP5 (gene 838) (P51878 whole entry, looked up): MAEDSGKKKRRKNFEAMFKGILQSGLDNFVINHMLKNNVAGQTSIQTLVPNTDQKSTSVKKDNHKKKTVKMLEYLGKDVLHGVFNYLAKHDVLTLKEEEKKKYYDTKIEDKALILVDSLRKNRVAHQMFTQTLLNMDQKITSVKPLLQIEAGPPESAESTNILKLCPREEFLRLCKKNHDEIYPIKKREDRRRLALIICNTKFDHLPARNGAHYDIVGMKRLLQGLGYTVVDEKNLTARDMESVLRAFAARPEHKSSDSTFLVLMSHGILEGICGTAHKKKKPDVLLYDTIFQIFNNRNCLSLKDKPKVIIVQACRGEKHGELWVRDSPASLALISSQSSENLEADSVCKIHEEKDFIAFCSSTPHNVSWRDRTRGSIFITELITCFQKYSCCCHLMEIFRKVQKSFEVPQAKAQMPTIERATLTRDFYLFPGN
# Summary of the method: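 Chemicals were first tested in duplicate at 25 uM against recombinant caspase 5 from E. coli. Activity was read by fluorescence intensity 2 hours after dosing. Those passing a preset inhibition threshold were retested in singleton concentration-response up to 50 uM.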
# [15] = CCTE_Mundy_HCI_Cortical_NOG_NeuronCount: CCTE's Neurite Outgrowth Assay in rat cortical cells for Neuron Count, Mundy Lab (AID 2284236);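 further: neurons counted by imaging betaIII-tubulin and Hoechst stained cortical cells; cells exposed to compound for about 48 hours before fixation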
# Summary of the method: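 Read-out: neuron number by high-content imaging of betaIII-tubulin (Alexa Fluor-488) and Hoechst-labelled rat primary cortical cells.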
# [16] = target: human CYP19A1, CYP19A1 (gene 1588) (UniProt P11511); assay: NVS_ADME_hCYP19A1: NovaScreen (NVS) CYP450-related Enzyme Activity (ADME) Assay for human CYP19A1 (AID 2283098)
# Chain of human CYP19A1, CYP19A1 (gene 1588) (P11511 whole entry, looked up): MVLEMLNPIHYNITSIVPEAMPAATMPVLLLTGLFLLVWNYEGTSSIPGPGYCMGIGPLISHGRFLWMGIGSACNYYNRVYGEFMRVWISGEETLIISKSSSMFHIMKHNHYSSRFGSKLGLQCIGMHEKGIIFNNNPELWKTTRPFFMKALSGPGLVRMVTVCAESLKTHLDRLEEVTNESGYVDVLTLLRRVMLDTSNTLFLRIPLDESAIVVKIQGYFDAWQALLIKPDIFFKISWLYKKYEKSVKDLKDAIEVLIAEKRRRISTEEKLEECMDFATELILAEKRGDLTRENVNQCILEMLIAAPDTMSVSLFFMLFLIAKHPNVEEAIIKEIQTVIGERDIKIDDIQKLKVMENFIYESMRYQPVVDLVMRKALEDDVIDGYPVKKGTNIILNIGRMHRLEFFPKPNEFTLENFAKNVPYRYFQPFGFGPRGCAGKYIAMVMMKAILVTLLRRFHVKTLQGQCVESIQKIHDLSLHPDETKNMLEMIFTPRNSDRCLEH
# Summary of the method: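 Fluorescence intensity read-out; activity taken as signal loss relative to acetonitrile vehicle. Extracted enzyme, specific substrate, no cells, 0.5 h exposure. Duplicate single-point screen at 10 uM, then concentration–response follow-up for actives.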
# [17] = CCTE_Shafer_MEA_acute_AB: CCTE's Alamar Blue Assay for Cytotoxicity in the Neural Acute Assay, Shafer Lab (AID 2284069);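 further: active compounds lower the viability signal compared with DMSO wells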
# Summary of the method: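 Metabolic activity in chemically exposed rat cortical neurons (MEA cultures, day 13/15 post-plating) measured via CellTiter Blue resazurin reduction, 544/590 nm fluorescence; fitted relative to DMSO, with signal loss indicating reduced viability.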
# [18] = CCTE_Shafer_MEA_dev_AB: CCTE's Alamar Blue Assay for Cytotoxicity in the Neural Network Formation Assay, Shafer Lab (AID 2284083);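 further: twelve days of exposure from plating with re-dosing on DIV 5 and 9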
# Summary of the method: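 Fluorescent resazurin reduction serves as the viability read-out, with DMSO as negative control and baseline. Cells were primary rat cortical neurons grown on MEA plates and dosed from day 0 to day 12, treatment renewed on DIV 5 and 9.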
# [19] = CCTE_Mundy_HCI_hNP1_Pro_ResponderAvgInten: CCTE's Proliferation Assay in human neuroprogenitor cells, Mundy Lab (AID 2284224);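 further: human neural progenitor cells hNP1 derived from WA09 embryonic stem cells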
# Summary of the method: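 Proliferation read as average intensity of BrdU-positive cells, imaged at 26.25 h post-dosing: chemical exposure started after 40–44 h culture, BrdU during final 4 h, paraformaldehyde fixation. Positive-direction fit relative to DMSO.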
# [20] = CCTE_Mundy_HCI_hNP1_CellTiter: CCTE's Cell Titer-Glo 2 Assay in human neuroprogenitor cells for Viability, Mundy Lab (AID 2284241)
# Summary of the method: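 Viability read as luminescent ATP content (CellTiter-Glo, 30 min room temperature) twenty-four hours after dosing, relative to DMSO. Cells: WA09-derived hNP1 neuroprogenitors on poly-L-ornithine/laminin, plated 40 to 44 hours before chemical.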
smiles,measurement,setting,value
O=C(C(=O)c1ccccc1)c1ccccc1,AC50,[1],3.77 µM (active)
C=C1CC[C@H]2C[C@@H]1C2(C)C,outcome,[2],inactive
Oc1cccc2ccccc12,outcome,[3],inactive
same,AC50,[4],26.3 µM (active)
same,outcome,[5],inactive
same,outcome,[6],inactive
CC(C)CC(=O)O,outcome,[7],inactive
CCCCCCCCCC/C=C/C1CC(=O)OC1=O (stereo not given),outcome,[8],inactive
CC[N+](CC)(CC(=O)Nc1c(C)cccc1C)Cc1ccccc1,AC50,[9],3.7 µM (active)
same,AC50,[10],18.7 µM (active)
same,outcome,[11],inactive
c1cc[c]([Bi]([c]2ccccc2)[c]2ccccc2)cc1,AC50,PGR (gene 5241) [12],16.3 µM (active)
same,outcome,PGR (gene 5241) [13],inactive
CC1(C)S[C@@H]2[C@H](NC(=O)[C@H](N)c3ccccc3)C(=O)N2[C@H]1C(=O)O,AC50,[14],1.88 µM (active)
same,outcome,[15],inactive
O=C(OCc1ccccc1)c1ccccc1,outcome,[16],inactive
NC(N)=Nc1nc(CSCCC(N)=NS(N)(=O)=O)cs1,outcome,[17],inactive
same,outcome,[18],inactive
same,outcome,[19],inactive
same,outcome,[20],inactive
